FLuc counter: firefly luciferase modulation, counter-screen for miR-21 project; actives 6.9% (n = 360,000); purified FLuc, Km substrates, luminescence inhibition; P08659; Potency, µM (top dose mostly 57.5 µM), without a hit: at the top dose activity change, negative = inhibition, usual class: inhibitors; AID 588342;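 further: plate controls were vehicle for no effect and reference inhibitor for full effect; nearly all actives have a fitted effect of over 55% in size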
Target sequence (P08659 whole entry, looked up): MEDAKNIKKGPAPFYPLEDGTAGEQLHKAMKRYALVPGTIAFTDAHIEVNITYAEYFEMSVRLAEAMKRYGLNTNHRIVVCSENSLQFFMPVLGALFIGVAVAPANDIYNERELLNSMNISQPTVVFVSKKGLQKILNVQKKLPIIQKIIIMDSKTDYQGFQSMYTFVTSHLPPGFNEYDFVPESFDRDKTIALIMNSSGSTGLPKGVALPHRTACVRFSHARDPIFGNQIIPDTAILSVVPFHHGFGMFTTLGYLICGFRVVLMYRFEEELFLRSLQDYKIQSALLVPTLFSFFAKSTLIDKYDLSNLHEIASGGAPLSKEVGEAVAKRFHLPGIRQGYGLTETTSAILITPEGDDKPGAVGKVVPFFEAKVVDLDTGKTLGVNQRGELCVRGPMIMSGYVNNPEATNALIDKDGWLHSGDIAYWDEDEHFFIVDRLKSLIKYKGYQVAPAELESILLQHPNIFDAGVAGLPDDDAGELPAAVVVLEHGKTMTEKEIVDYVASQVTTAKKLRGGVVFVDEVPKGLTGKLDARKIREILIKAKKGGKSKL
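Biochemical qHTS of compounds, final roughly 60 µM downward over six points, against 10 nM purified firefly luciferase using Km concentrations of substrates (10 uM D-luciferin, 10 uM ATP) in Tris acetate pH 7.5 buffer; luminescence output.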
NPC1 promoter act: NPC1 promoter activation; Huh7 NPC1 promoter luciferase reporter, 24 h; AID 485313; Potency, µM (titrated, usually from 9.22 µM), inactives show at the top dose activation, actives largely listed as activators; actives 2.4% (n = 320,000); further: % of control where 0% means no effect; nearly all actives have a fitted effect of over 60% in size
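Stable NPC1-promoter luciferase Huh7 line; cpd (DMSO) 24 h, 37 °C, 5% CO2; Amplite luciferase reagent 10 min RT; luminescence readout. qHTS format.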
SMN2 splice enh: enhancers of SMN2 splice variant expression; HEK293 SMN2-luciferase splicing reporter, luminescence, 30-36 h; Potency, µM (titrated, usually from 46.1 µM), for inactives: at the top dose activity change, positive = activation, actives largely listed as activators; actives 2.8% (n = 210,000); AID 1458; further: % of control where 0% means no effect; nearly all actives have a fitted effect of over 55% in size
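qHTS luciferase splicing reporter: luminescence rises when SMN2 exon 7 is included in transfected HEK293 cells. Compound exposure lasted 30-36 h at 37C, with 4.5 mM final sodium butyrate as control, followed by a ONE-Glo read.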
ELG1 genotoxic: inducers of genotoxicity in HEK293T ELG1-luciferase cells. HEK293T ELG1-luciferase reporter, luminescence, 16 h. Potency, µM (series often up to 46 µM), without a hit: at the top dose activity change, positive = activation, most hits filed as activators. actives 1.3% (n = 330,000). AID 504466; further: % of control where 0% means no effect; nearly all actives have a fitted effect of over 60% in size
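HEK293T cells expressing luciferase-tagged ELG1 were treated with compound or DMSO for 16 hr at 37°C. Luciferase activity was then read after 30 min with ONE-Glo at room temperature; rising signal flags genetic stress.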
Rab9 prom act: activators of Rab9 promoter | Huh7 Rab9 promoter-luciferase reporter, luminescence, 24 h | Potency, µM (doses to about 9.22 µM), inactives show at the highest dose activation, negative = inhibition, hits mostly activators | actives 2.8% (n = 320,000); further: % of control where 0% means no effect; nearly all actives have a fitted effect of over 60% in size
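Luminescence from Amplite-detected luciferase (10 minutes, ambient) reports Rab9 promoter activation. Before that, stable Rab9-luciferase Huh7 cells (1500/well, reduced-serum OP-MEM I plus 10% FBS) were exposed to compound for 24 hours at 37C.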
* marks the source's active call; other numbers are inactive results; ? = inconclusive; nt = no result shown; [ ] = remark or other dose. Sampled rows, rich in hits. Any-hit rate of the full collection: about 7.5%. The call rests on the fitted dose curve; in most records, active means well fitted curve in the direction sought with a large enough effect; inconclusive means small, poorly fitted or top-dose-only effect, or another doubt; inactive means no such curve, though single readings can be large; an effect the other way counts as inactive or inconclusive. Potency means the concentration at half of the fitted maximal effect.

SMILES	FLuc counter	NPC1 promoter act	SMN2 splice enh	ELG1 genotoxic	Rab9 prom act
Cc1ccc(Nc2nc(-c3sc(NC(=O)c4ccco4)nc3C)cs2)cc1	17µM*	7%	-61%	-2%	3%
Cc1ccccc1Nc1c(-c2ccc(N3CCOCC3)cc2)nc2cccc(C)n12	1.3µM*	nt	18%	nt	nt
OC[C@H]1O[C@H](OC[C@H]2OC(O)[C@H](O)[C@@H](O)[C@@H]2O)[C@H](O)[C@@H](O)[C@@H]1O (some centres not stated)	0%	10%	nt	-9%	1%
Cc1nc2cc(C(F)(F)F)ccc2n1C	?	1%	-3%	3%	2%
O=C(/C=C/c1cccs1)N1CCN(c2ccccc2)CC1	?	8%	-4%	7%	?
Cc1ccc(OCCNc2cc(N3CCN(CCO)CC3)ccc2[N+](=O)[O-])cc1C	24µM*	0%	-4%	-2%	-5%
COc1ccc(S(=O)(=O)Nc2cccc(-c3ccc(N4CCCCCC4)nn3)c2)c(OC)c1	8.5µM*	?	nt	?	?
O=C(Cn1c(=O)oc2cc(S(=O)(=O)N3CCCCCC3)ccc21)NCc1ccccc1Cl	-15%	nt	nt	nt	nt
CC(NC(=O)c1ccc(N2Cc3ccccc3Oc3ncccc32)s1)c1ccccc1 (configuration not stated)	-11%	nt	nt	nt	nt
COc1ccc(NC(=O)c2ccc3c(c2)OCCO3)cc1OC	2.7µM*	1.4µM*	nt	5.6µM*	2.2µM*
COc1ccc2oc(=N)c(C(=O)Nc3ccccc3)cc2c1	0.95µM*	?	13µM*	?	3.2µM*
CCC1CCc2nc3sc(C(=O)Nc4ccc(C)cc4C)c(N)c3cc2C1 (configuration not stated)	3%	nt	-14%	nt	nt
O=C1OC(c2ccccc2)c2ccc3ccccc3c21 (configuration not stated)	-11%	-3%	-4%	-2%	0%
Cc1nc(Nc2ccc(C(=O)O)cc2)sc1-c1ccccc1	0.17µM*	1.3µM*	nt	?	?
CC(C)Cc1nnc(NC(=O)CSc2nc(-c3ccccc3)cc(=O)[nH]2)s1	12µM*	0%	nt	-3%	4%
O=C(N/C(=C\c1cccc(Br)c1)C(=O)N1CCOCC1)c1ccco1	-1%	2%	nt	-4%	12%
Cc1onc(-c2ccccc2)c1NC(=O)N(Cc1ccccc1)C(C)C	1%	-1%	nt	-4%	3%
COc1ccccc1-c1nc(-c2ccncc2)no1	6.7µM*	2µM*	13µM*	?	2µM*
C[C@@H](CO)NC(=O)c1ccc2c3n(nc2c1)-c1ccccc1CO3	0.6µM*	0.45µM*	nt	?	?
CC(=O)c1cccc(NC(=O)Nc2nc(C)cc(C)n2)c1	1%	6%	nt	-4%	4%
O=C(CSc1nc(-c2cccc(F)c2)[nH]c1-c1ccccc1)Nc1ccc2c(c1)OCCO2	?	nt	37%	nt	nt
COc1ccc(/C=N/NC(=O)CCc2c(C)n[nH]c2C)cc1O	8%	2%	-8%	-5%	0%
Cc1cc(C(=O)CSc2nnc(CCC(N)=O)n2C)c(C)n1C1CC1	-12%	-1%	nt	1%	0%
CC(=O)n1c2ccccc2c2nc3ccccc3nc21	?	3.2µM*	nt	?	2.8µM*
O=C(NCCCCNC(=O)c1cccs1)c1cccs1	2%	0%	0%	3%	1%
SMILES	FLuc counter	NPC1 promoter act	SMN2 splice enh	ELG1 genotoxic	Rab9 prom act
O=C(Nc1cccc2ccccc12)c1cn(-c2ccccc2)nc1-c1cccs1	?	4%	-1%	1%	-4%
COc1ccc(C2c3[nH]c4ccccc4c3CCN2Cc2cccn2-c2ncccn2)cc1C (configuration not stated)	-19%	8%	nt	-5%	-9%
O=C(O)c1cccc(-n2c(O)c(C=C3N=c4ccccc4=N3)sc2=S)c1	13µM*	-7%	nt	-9%	-4%
Cc1cc(C(=O)Nc2nccs2)c2cc(F)ccc2n1	5%	2%	nt	-3%	1%
O=C(CCc1nnc(C2(c3ccc(Cl)cc3)CCC2)o1)NCCCn1cccn1	-7%	0%	8%	3%	-1%
O=C(Nc1cccc(-c2nc3ncccc3o2)c1)c1cc2ccccc2o1	8.5µM*	?	1%	-2%	?
